Assay results reported in ChEMBL document CHEMBL3988442, “University of Dundee, Small-Polar-MMV Screening Library” (2021).

Experiments:
[1] = target: T1, Aspartate--tRNA(Asp/Asn) ligase (Mycobacterium tuberculosis (strain ATCC 25618 / H37Rv)) (UniProt P9WFW3); test: Assay for Asp RNA synthetase-1 from Mycobacterium tuberculosis; format: functional; design: scale not given: direction of the effect not stated beside the values; conditions: 30 µM; note: in the data most compounds retested in dose-response had high values
T1 sequence (whole entry): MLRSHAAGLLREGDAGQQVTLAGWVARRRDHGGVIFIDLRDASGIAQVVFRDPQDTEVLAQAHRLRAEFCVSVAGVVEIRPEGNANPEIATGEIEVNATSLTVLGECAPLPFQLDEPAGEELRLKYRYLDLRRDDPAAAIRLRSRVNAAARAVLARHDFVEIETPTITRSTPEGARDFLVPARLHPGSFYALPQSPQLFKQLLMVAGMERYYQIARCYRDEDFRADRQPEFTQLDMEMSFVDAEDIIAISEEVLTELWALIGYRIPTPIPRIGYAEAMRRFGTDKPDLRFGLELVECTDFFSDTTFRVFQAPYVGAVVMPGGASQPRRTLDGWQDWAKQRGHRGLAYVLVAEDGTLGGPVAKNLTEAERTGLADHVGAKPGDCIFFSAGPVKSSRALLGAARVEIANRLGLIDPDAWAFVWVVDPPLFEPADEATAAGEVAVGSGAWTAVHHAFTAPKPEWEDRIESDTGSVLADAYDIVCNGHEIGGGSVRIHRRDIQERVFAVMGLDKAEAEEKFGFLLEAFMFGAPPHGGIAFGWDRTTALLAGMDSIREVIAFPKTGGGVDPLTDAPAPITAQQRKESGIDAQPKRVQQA

[2] = target: Shiga toxin 2 (Escherichia coli O157:H7) (UniProt P09385+P09386); test: E. coli 0.157:H7 Shiga Toxin SOP - stx2 screening assay; format: functional; design: scale not given: direction of the effect not stated beside the values; conditions: 30 µM

Structure (SMILES)	Percent Effect [1]	Percent Effect [2]
CCOc1ccccc1C1CCCN1 (stereo unspecified)	2.67%	-3.4%
CN(Cc1nc(N)c2ccccc2n1)C1CCCN(c2cccnn2)C1 (stereo unspecified)	-4.22%	-28.7%
COc1ccccc1CC1CCCN(CC(N)=O)C1 (stereo unspecified)	-3.29%	28.2%
CCc1ncc(C(=O)N2CCCCC2Cn2cccn2)s1 (stereo unspecified)	-4.28%	15.5%
Cn1cc(CN2CCn3cc(CNC(=O)c4cccn4C)nc3C2)cn1	2.49%	-19.5%
O=C(c1ccc(Br)o1)N1CCCCC1Cn1cccn1 (stereo unspecified)	4.78%	-8.55%
CCc1csc(CCNC(=O)C2CC(=O)N(C(C)C)C2)n1 (stereo unspecified)	-1.9%	-30.4%
CC(c1nc(C2CC2)no1)N1CCN(c2ccc(C#N)cn2)CC1 (stereo unspecified)	-0.15%	-13.8%
CSc1ncccc1C(=O)N1C[C@H]2CC[C@@H]1CN(c1cnccn1)C2	7.16%	-42.6%
CCn1nccc1CNC(=O)NC1CCCCC1	11.6%	-68.7%
CCCC(C)(C)NC(=O)c1ccc(CC2CC(=O)NC2=O)cc1 (stereo unspecified)	-0.604%	-9.64%
Cc1ccc(CNC(C)c2ccc3[nH]c(=O)[nH]c3c2)s1 (stereo unspecified)	1.6%	-1.3%
COCCc1noc(CN2CCOC(Cn3nc(C)cc3C)C2)n1 (stereo unspecified)	-2.55%	-7.72%
CCCn1nc2c(cc1=O)CN(CCCN1CCCC1=O)CC2	10.1%	12.4%
O=C1c2cnc(N3CCOCC3)nc2CN1c1ccc2c(c1)OCO2	7.52%	-25.1%
Cc1csc(N2CCN(CC(=O)Nc3nncs3)CC2C)n1 (stereo unspecified)	-3.09%	3.44%
CCOc1ncccc1C(=O)NCCN(CC)C1CC1	0.335%	9.33%
Cc1nc(C)n(CC2CCCN2CC(=O)NCCc2ccccc2)n1 (stereo unspecified)	-7.16%	-6.86%
CCn1cc(S(=O)(=O)N(C)Cc2c(Br)cnn2CC)c(C)n1	3.54%	13.9%
CC(NC(=O)NCCCNS(C)(=O)=O)c1ccncc1 (stereo unspecified)	-3.27%	-2.62%
c1ccc(OCCCN2CCN(c3ccc4nncn4n3)CC2)cc1	-0.637%	-81.9%
CSCc1cccc(S(=O)(=O)N2CCSCC2)c1	0.639%	0.0259%

Structure (SMILES)	Percent Effect [1]	Percent Effect [2]
CC1CN(C)c2ccccc2CN1C(=O)c1ccc[nH]1 (stereo unspecified)	4.95%	-9.14%
CC(C)(NCC(=O)NCCC#N)c1ccc2c(c1)OCCO2	11.1%	14.2%
CCc1cnc2c(c1NCc1cccc(OC)c1)c(=O)n(C)c(=O)n2C	-0.0729%	-21.5%
CN(C(=O)NCCCN1CCCC1)C1CCN(c2ccccc2)C1=O (stereo unspecified)	-0.189%	24.2%
Cc1nc(CN2C(=O)COC3(CCN(Cc4ccco4)CC3)C2C)cs1 (stereo unspecified)	-2.99%	-19.9%
COc1c(C)cnc(CN2CCOC(Cn3nc(C)nc3C)C2)c1C (stereo unspecified)	1.63%	8.19%
CN(Cc1ccco1)C(=O)CN1CCCCC1Cn1cccn1 (stereo unspecified)	-0.346%	-5.72%
Cc1cn2nc(N3CCCC3CC(C)(C)C)sc2n1 (stereo unspecified)	1.06%	22.9%
CC(Cn1cccn1)NCc1nc(-c2cccc(Cl)c2)no1 (stereo unspecified)	-3.34%	22.5%
Cc1ccn(-c2ccc(C(=O)N3CCCC(C(N)=O)C3)cc2)n1 (stereo unspecified)	-3.4%	8.96%
COc1ccc(CN2CC[C@H]3[C@H]2CCN3C(=O)c2cnn(C)c2)cc1	-0.229%	-7.37%
O=C(c1cc(F)ccc1F)C1CCN(C(=O)c2cccnc2O)CC1	-2.36%	27.8%
Cc1cc(C)n(CC2CN(CCOc3cccc(C#N)c3)CCO2)n1 (stereo unspecified)	4.21%	33%
Cc1cc2nc(SCC(=O)N3CCCC3)n(-c3ccccc3)c(=O)c2[nH]1	15.3%	-24.4%
CN(C)C[C@H]1OC[C@@H]2CCN(C(=O)c3cccn3C)C[C@@H]21	0.607%	-9.5%
CCOCC1CC2(CCN(C(=O)c3ccccc3F)CC2)CO1 (stereo unspecified)	3.1%	5.12%
Cc1cc2ccccc2n1CCC(=O)NCc1ncc[nH]1	-0.164%	4.66%
O=C1CCC2(CCCN(CCc3ccccc3)C2)N1Cc1cccnc1 (stereo unspecified)	4.25%	-5.68%
CC(=O)N1CCCCC1c1nc(N)ncc1-c1ccccc1 (stereo unspecified)	5.78%	4.38%
O=C(NCC(Cc1cccc(F)c1)N1CCCC1=O)c1ccccc1 (stereo unspecified)	-2.27%	-0.947%
O=C([C@H]1CCCO1)N1CCc2ncnc(NC3CC3)c2CC1	2.52%	-32%
